Laboratory results taken from PubChem BioAssay AID2018 (Sanford-Burnham Center for Chemical Genomics, 2009).
Screen size: about 1,200 compounds; about 600 (50%) were called active. The set was probably picked from earlier hits. The list shows a part of the results. Measured potencies and affinities stand elsewhere. A number with no mark means an inactive call. Cut-off read from the data, not from the text of the source: active = inhibition above about 42%; inactive = the rest.

Each molecule was assayed against SUMO-conjugating enzyme UBC9 (Homo sapiens) (UniProt P63279) (assay: blockers of UBC9-mediated SUMO conjugation – biochemical, AlphaScreen, SUMOylation inhibitor project, confirmation (AID 2018)). Conditions: AlphaScreen in vitro SUMOylation assay; at 35 µM; stronger effect = higher value.
Sequence of SUMO-conjugating enzyme UBC9 (Homo sapiens) (P63279 whole entry, looked up): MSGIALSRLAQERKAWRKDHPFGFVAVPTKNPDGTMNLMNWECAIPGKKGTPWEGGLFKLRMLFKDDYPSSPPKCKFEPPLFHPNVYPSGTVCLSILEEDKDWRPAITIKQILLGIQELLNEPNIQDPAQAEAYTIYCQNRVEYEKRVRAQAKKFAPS

SMILES | inhibition
CCOc1cc2c(C#N)c(N3CCNCC3)nc(N)c2c(N)n1 | 18.3%
Cc1ccc(Cn2cccc(NS(C)(=O)=O)c2=O)cc1 | 26.5%
O=c1cc2c(=O)oc3cc(O)c(O)oc3c2c(O)c1O | 89.8% (active)
O=C(NCc1ccccc1)Nc1cccn(Cc2ccccc2F)c1=O | -5%
CC1=NN(c2ccc(Br)cc2)C(=O)/C1=C/c1cccs1 | 59.4% (active)
CC(=O)Oc1ccc2cc(-c3nc4ccccc4n3C)c(=O)oc2c1 | -26.3%
CC(=O)C1C(=O)C=C(c2ccco2)CC1c1ccccc1 (stereo unspecified) | -5.3%
CCCCN(C)S(=O)(=O)c1cc(Br)cc2c1N(C(=O)C1CC1)CC2 | -3.7%
CC(C)(C)c1cc[n+](C2=C([O-])c3ccccc3C(=O)/C2=N\S(=O)(=O)c2cccs2)cc1 | 90.8% (active)
CCOc1cccc(CNc2ccc(O)cc2)c1OCc1ccc(Cl)cc1Cl | 81% (active)
CN1C(=O)c2cccc3c(S(=O)(=O)NCc4ccco4)ccc1c23 | 5%
CN1c2ccccc2C(C)(C)C12C=Nc1c(cc(N3CCOCC3)c3ccccc13)O2 (stereo unspecified) | 45.2% (active)
Cc1nn(-c2ccccc2)c2c1C(c1ccc(F)cc1)C(C#N)=C(N)O2 (stereo unspecified) | 0%
Cc1c(Br)c(O)c(Br)c2sc(=O)oc12 | 49.6% (active)
COC1=C(Nc2ccccc2)C(=O)c2ccccc2C1=O | 93% (active)
CC1N(C)c2cccc3cccc(c23)N1C | 49.8% (active)
COc1ccccc1C1Nc2cccc3cccc(c23)N1 | 77.6% (active)
O=C(Cc1ccccc1)Nc1nnc(-c2ccco2)s1 | 11.3%
Clc1ccc(C2=CSC3=Nc4cccc5cccc(c45)N23)cc1 | 101% (active)
OC(COc1ccccc1)CSc1ncn[nH]1 (stereo unspecified) | 2.4%
COC(=O)c1ccccc1-c1ccc(C(c2c(C)[nH][nH]c2=O)c2c(C)[nH][nH]c2=O)o1 | 88.2% (active)
CCn1c2ccccc2c2c3ncc4cccn4c3ccc21 | -74.8%
Cc1cccn2cc(-c3ccc(S(=O)(=O)N4CCOCC4)cc3)nc12 | -6.1%
O=C(Nc1cccc(N=Cc2cc(Br)cc(Br)c2O)c1)c1ccco1 | 24.9%

SMILES | inhibition
Brc1ccc(C2Nc3cccc4cccc(c34)N2)o1 | 69.5% (active)
CC1=CC(C)(C)N2C(=O)C(=Nc3ccc(O)cc3)c3cccc1c32 | 95.8% (active)
Cc1[nH]n(-c2ccccc2)c(=O)c1C(c1ccc(C(=O)O)cc1)c1c(C)[nH]n(-c2ccccc2)c1=O | 41.6%
Cc1nnc(Sc2cc(NCCCO)c([N+](=O)[O-])c3nonc23)s1 | 21.7%
C=CCn1c(N)c(C(=O)NCC2CCCO2)c2nc3ccccc3nc21 (stereo unspecified) | -9.9%
CCCCN1Cc2c(nc3cc(-c4ccco4)[nH]n3c2=O)C1=O | 4.3%
O=C(NN1C(=O)CSC1=S)C(=O)NN1C(=O)CSC1=S | 102% (active)
COc1ccc(Cn2c(C)c(C)c(C#N)c2NC(=O)Nc2ccc(F)cc2)cc1 | -26.7%
Oc1cccc2c(NC(=S)Nc3ccc(OC(F)F)cc3)cccc12 | 27.3%
CC1=NN(c2ccc(Cl)cc2)C(=O)C1C(c1ccccc1O)c1c(C)[nH]n(-c2ccc(Cl)cc2)c1=O (stereo unspecified) | 82.4% (active)
Cc1cc2c(N)cccc2nn1 | 101% (active)
CCOc1cc(/C=C2\C(=O)N(c3ccc(C(N)=O)cc3)N=C2C)ccc1OC(=O)c1cccs1 | 81.1% (active)
COc1ccc(S(=O)(=O)C(C#N)c2nc3ccccc3nc2N2CCCC(C)C2)cc1 (stereo unspecified) | 49.9% (active)
O=C(Nc1ccccc1)Oc1ccc[nH]c1=O | 10.3%
COc1ccc2c(c1)Cc1sc(NC(C)=O)nc1-2 | 41.3%
Cc1ccc(Cn2nnnc2CN2CCC(NC(=O)C(C)(C)C)CC2)cc1 | -8.9%
Cc1ncc(CO)c(/C=N/NC(=O)c2cc(O)c(O)c(O)c2)c1O | 99.6% (active)
Cc1ccc(C(=O)c2c3ccc(N)cc3nn2CCC(N)=O)cc1 | 38.2%
O=c1c(=Nc2ccccc2O)c(=O)c2ccccc12 | 9.9%
O=C(CCCN1C(=O)/C(=C/c2ccco2)SC1=S)Nc1ccccc1C(=O)O | 76.9% (active)
Nc1ccc(O)cc1C(=O)OCC(=O)c1ccc(C2CCCCC2)cc1 | 29.2%
Cn1c(NNC(=O)c2c(F)cccc2F)cc(=O)n(C)c1=O | 42.1% (active)
CC(C)c1ccc(NC(=O)C[n+]2ccn(C3=C([O-])c4ccccc4C3=O)c2)cc1 | 61.2% (active)
NNC(=O)c1oc2nc(-c3cccs3)cc(-c3ccco3)c2c1N | 43.3% (active)

SMILES | inhibition
CCCS(=O)(=O)c1c(S(=O)(=O)CCC)c2c(N)cccn2c1C(=O)c1ccc(Br)cc1 | 23.1%
COc1cccc(Cn2cccc(NC(=O)NC3CCCCC3)c2=O)c1 | 25.8%
Cc1ccc2[nH]c3c(c2c1)CN(C(=O)CN1CCN(c2cccc(C)c2C)CC1)CC3 | 41.7%
O=C(NCCNc1ccc2ccccc2c1)c1cccn2c(=O)c3sccc3nc12 | 23.7%
CCC(=O)OCCNc1cc(Sc2nc3ccccc3s2)c2nonc2c1[N+](=O)[O-] | 46.1% (active)
O=C(COc1ccc2oc(-c3ccco3)cc(=O)c2c1)N1CCCCC1 | -2.7%
CN1CCCc2cc3c(C(F)(F)F)cc(=O)oc3nc21 | -9%
CCN(Cc1cc(=O)n2ccsc2n1)c1cccc2ccccc12 | 25.6%
COCCN(CCOC)S(=O)(=O)c1ccc(C(=O)Nc2nc3c(s2)CCc2ccccc2-3)cc1 | 30.1%
O=C1NNC(c2ccccc2)=N/C1=C\c1ccccc1Cl | 101% (active)
Cc1cccc(N(C)C(=O)c2cc3c(=O)[nH]c4ccc(C)cc4c3s2)c1 | 37.8%
COc1cccc(OC)c1C(=O)N1CCNCC1 | -1.1%
CC(=O)NC(=S)Nc1ccc(NC(=S)NC(=O)/C=C/c2ccco2)cc1 | 7.8%
Cc1ccc(-c2[nH]c(-c3ccc(C(=O)O)cc3)nc2-c2ccccc2)cc1 | 49.3% (active)
CCOC(=O)C1=C(N)n2c(s/c(=C/c3ccco3)c2=O)=C(C(=O)OC)C1c1ccco1 (stereo unspecified) | 34%
Cc1c(O)ccc2c(CC(=O)N[C@@H](Cc3ccc(O)cc3)C(=O)O)cc(=O)oc12 | 16.9%
Cc1ccc(Nc2nc(=O)c3cc([N+](=O)[O-])ccc3s2)cc1 | 24.2%
Nc1ccc2c(c1)C/C(=C/c1ccco1)C2=O | 13.8%
Nc1ccc2nc(-c3ccccc3)sc2c1 | -1.4%
O=C(O)c1cc2cccc(S(=O)(=O)N3CCOCC3)c2cc1O | -21.6%
COc1ccc(-n2c(N)c(C(=O)NCc3ccco3)c3nc4ccccc4nc32)cc1OC | 33.2%
Cn1c(C(=O)N2CCN(C(=O)c3ccco3)CC2)cc2c(=O)n3ccccc3nc21 | -14.7%
C/C(=N\NC(=O)c1cc(O)ccc1O)c1cccc(NC(=O)c2ccc(Cl)cc2)c1 | 94.8% (active)
O=C1/C(=C/c2ccco2)Oc2c1ccc(O)c2CN1CCCCC1 | 9.4%

SMILES | inhibition
Cc1ccc(S(=O)(=O)c2c(N)n(/N=C/c3ccco3)c3nc4ccccc4nc23)cc1C | 26.1%
CN(CCO)c1nc(N)c2c(N)nc3c(c2c1C#N)CC(=O)N3C1CCCC1 | 29.5%
O=C(NC1(O)C(=O)c2ccccc2C1=O)c1ccc(C(F)(F)F)cc1 | 101% (active)
O=c1c2cc(N3CCOCC3)ccc2[nH]c(=S)n1Cc1ccccn1 | 2.9%
COc1ccc(-c2nc3ccncc3[nH]2)cc1OC | 11.1%
Oc1c(C=Nc2cccc3nsnc23)ccc2ccccc12 | 98% (active)
Cc1ccc(NC(=S)Nc2cccc3ccccc23)cc1 | 19.1%
CC(C)(C)C(=O)NC(Nc1cccc2cccnc12)C(Cl)(Cl)Cl (stereo unspecified) | 7.9%
Cc1cc(=O)[nH]c(-n2[nH]c(C)cc2=O)n1 | 78.7% (active)
Cc1ccc(N2CCN(Cc3ccccc3)CC2=O)c(C)c1 | 18.7%
CC1=CC2(O)OCCN(CCO)C2=CC1=O (stereo unspecified) | 8.3%
COc1cc2c(C#N)c(N3CCCCC3)nc(N)c2c(N)n1 | 47.6% (active)
Cc1ccc(C)c(S(=O)(=O)Nc2ccc(O)c3ccccc23)c1 | 39.8%
Cc1ccc(NC(=O)CCC(=O)OCC(=O)c2ccc(-c3ccccc3)cc2)cc1 | 22.2%
CCOC(=O)C1CCCN(c2cc(NCCCO)c([N+](=O)[O-])c3nonc23)C1 (stereo unspecified) | -6.6%
CN(Cc1ccco1)C(=O)c1cc2c(s1)-c1ccc(Cl)cc1S(=O)(=O)C2 | 11.3%
COC(=O)Cn1c2ccc(C)cc2c2nc(C)sc21 | 30.1%
COC(=O)c1cc2c(C)[nH]c(C)c2cc(C(=O)OC)c1=O | 13.6%
C=CCN(CC=C)C(=S)Nc1ccc2nsnc2c1 | 23.6%
O=C1C(Cl)=C(N2CCN(c3ccccc3[N+](=O)[O-])CC2)C(=O)c2ccccc21 | 101% (active)
CC1(C)CC(=O)C2=C(C1)Nc1[nH]c(=S)[nH]c(=O)c1C2c1ccccc1 (stereo unspecified) | 12.7%
Cc1cc(=O)[nH]c(SCC(=O)c2ccc(O)c(O)c2)n1 | 55.2% (active)
Cc1ccc2[nH]c3c(c2c1)CN(C(=O)CN1CCCc2ccccc21)CC3 | 41%
Cc1cc(C)c(S(=O)(=O)NCC23C=CC(O2)C2C(=O)N(c4ccccc4)C(=O)C23)c(C)c1 (stereo unspecified) | -6.4%
